# Data from ChEMBL document CHEMBL2218924, “A broad activity screen in support of a chemogenomic map for kinase signalling research and drug discovery” (Biochem J, 2013).
# Assays:
# [1] = target: T1, Aurora kinase C (Homo sapiens) (UniProt Q9UQB9); details: at 1 µM
# T1 sequence (whole entry): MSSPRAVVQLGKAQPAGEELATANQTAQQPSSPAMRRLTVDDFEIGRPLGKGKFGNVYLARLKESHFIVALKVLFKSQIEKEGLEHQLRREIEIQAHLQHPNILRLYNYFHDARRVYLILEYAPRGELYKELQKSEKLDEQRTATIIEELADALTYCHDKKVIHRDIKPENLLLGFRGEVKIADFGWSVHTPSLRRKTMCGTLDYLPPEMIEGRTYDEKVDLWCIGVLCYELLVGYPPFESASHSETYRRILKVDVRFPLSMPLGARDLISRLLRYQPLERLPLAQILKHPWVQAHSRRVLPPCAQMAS
# [2] = target: T1, Aurora kinase C (Homo sapiens); details: at 10 µM
# [3] = target: Tyrosine-protein kinase receptor UFO (Homo sapiens) (UniProt P30530); details: at 1 µM
# [4] = target: Tyrosine-protein kinase receptor UFO (Homo sapiens) (UniProt P30530); details: at 10 µM
# [5] = target: Protein-tyrosine kinase 6 (Homo sapiens) (UniProt Q13882); details: at 1 µM
# [6] = target: Protein-tyrosine kinase 6 (Homo sapiens) (UniProt Q13882); details: at 10 µM
# [7] = target: Tyrosine-protein kinase BTK (Homo sapiens) (UniProt Q06187); details: at 1 µM
# [8] = target: Tyrosine-protein kinase BTK (Homo sapiens) (UniProt Q06187); details: at 10 µM
# [9] = target: Tyrosine-protein kinase Blk (Homo sapiens) (UniProt P51451); details: at 1 µM
# [10] = target: Tyrosine-protein kinase Blk (Homo sapiens) (UniProt P51451); details: at 10 µM
# Sequence of Tyrosine-protein kinase receptor UFO (Homo sapiens) (P30530 whole entry): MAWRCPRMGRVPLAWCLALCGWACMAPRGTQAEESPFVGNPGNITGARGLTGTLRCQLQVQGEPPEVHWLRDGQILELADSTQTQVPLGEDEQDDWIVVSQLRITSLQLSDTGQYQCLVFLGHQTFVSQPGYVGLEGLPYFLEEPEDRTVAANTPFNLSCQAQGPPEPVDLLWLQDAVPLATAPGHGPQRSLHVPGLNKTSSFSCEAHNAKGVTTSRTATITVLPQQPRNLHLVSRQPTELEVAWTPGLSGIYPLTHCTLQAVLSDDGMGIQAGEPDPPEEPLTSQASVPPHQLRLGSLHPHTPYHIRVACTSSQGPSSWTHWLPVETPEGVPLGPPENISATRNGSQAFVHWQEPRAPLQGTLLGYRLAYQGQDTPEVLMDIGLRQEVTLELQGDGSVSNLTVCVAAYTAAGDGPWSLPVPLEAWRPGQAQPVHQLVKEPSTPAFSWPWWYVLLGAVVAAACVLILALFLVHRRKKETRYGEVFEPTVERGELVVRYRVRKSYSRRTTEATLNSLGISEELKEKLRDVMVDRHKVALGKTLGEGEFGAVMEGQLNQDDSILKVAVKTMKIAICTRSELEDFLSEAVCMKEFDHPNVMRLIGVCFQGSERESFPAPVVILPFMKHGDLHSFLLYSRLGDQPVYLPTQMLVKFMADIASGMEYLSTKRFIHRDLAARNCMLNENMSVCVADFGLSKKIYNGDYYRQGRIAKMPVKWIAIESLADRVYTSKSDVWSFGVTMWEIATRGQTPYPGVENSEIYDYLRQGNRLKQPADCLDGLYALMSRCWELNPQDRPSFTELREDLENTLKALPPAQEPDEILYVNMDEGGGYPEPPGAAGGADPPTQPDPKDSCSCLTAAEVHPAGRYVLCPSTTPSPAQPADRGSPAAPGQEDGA
# Sequence of Tyrosine-protein kinase Blk (Homo sapiens) (P51451 2-505 limits assumed): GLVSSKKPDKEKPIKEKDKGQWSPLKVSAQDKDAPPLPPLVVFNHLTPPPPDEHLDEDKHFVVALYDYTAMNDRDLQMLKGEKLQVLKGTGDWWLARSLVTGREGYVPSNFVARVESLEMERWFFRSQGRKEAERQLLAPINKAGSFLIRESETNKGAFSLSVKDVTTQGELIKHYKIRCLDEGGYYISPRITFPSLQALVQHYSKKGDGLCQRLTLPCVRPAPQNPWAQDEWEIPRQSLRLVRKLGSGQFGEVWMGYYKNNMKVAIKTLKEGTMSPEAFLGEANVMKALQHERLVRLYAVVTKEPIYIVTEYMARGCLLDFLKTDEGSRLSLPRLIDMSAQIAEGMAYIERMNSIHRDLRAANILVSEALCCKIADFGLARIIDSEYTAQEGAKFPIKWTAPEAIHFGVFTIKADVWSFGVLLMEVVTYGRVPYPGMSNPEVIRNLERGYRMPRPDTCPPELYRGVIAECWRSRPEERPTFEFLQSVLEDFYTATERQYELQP
# Sequence of Protein-tyrosine kinase 6 (Homo sapiens) (Q13882 whole entry, looked up): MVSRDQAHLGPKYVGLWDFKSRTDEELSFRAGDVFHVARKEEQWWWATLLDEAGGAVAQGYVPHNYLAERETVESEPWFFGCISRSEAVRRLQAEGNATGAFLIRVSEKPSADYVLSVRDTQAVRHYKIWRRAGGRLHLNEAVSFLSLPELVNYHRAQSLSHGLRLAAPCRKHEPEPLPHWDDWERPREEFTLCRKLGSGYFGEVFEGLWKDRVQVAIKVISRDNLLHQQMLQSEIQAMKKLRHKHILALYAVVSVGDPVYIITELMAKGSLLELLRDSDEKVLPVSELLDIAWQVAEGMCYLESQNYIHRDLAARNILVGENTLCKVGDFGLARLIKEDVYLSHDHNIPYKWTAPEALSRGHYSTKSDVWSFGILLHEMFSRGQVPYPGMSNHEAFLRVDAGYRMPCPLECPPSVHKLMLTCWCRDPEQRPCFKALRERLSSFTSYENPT
# Sequence of Tyrosine-protein kinase BTK (Homo sapiens) (Q06187 whole entry): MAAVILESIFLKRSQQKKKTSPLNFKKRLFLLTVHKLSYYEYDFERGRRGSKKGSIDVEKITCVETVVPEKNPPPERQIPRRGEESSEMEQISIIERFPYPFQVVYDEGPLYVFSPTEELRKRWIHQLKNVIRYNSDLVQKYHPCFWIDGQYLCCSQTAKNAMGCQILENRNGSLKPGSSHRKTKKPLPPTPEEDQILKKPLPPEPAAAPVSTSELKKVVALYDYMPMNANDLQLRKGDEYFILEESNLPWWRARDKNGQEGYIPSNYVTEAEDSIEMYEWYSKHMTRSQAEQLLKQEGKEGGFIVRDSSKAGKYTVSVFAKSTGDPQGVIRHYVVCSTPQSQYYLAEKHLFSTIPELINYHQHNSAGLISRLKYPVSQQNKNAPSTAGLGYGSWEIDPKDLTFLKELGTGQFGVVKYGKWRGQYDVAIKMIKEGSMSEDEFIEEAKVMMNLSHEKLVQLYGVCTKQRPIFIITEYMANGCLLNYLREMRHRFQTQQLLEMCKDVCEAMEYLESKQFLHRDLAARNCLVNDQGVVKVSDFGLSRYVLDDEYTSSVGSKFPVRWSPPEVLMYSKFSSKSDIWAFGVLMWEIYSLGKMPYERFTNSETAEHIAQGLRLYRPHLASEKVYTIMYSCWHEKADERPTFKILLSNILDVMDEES
compound,measurement,setting,value
O=C(O)/C=C/c1cc(Br)c(Br)c(Br)c1Br,residual activity,[1],98%
same,residual activity,[2],78%
same,residual activity,[3],91%
same,residual activity,[4],51%
same,residual activity,[5],99%
same,residual activity,[6],101%
same,residual activity,[7],102%
same,residual activity,[8],91%
same,residual activity,[9],99%
same,residual activity,[10],81%
Cn1c2ccccc2c2c3c(c4c5ccccc5n(CCC#N)c4c21)CNC3=O,residual activity,[1],47%
same,residual activity,[2],35%
same,residual activity,[3],53%
same,residual activity,[4],32%
same,residual activity,[7],10%
same,residual activity,[8],9%
Nc1nc(Nc2ccc(S(N)(=O)=O)cc2)nn1C(=O)c1c(F)cccc1F,residual activity,[1],6%
same,residual activity,[2],1%
same,residual activity,[3],56%
same,residual activity,[4],13%
same,residual activity,[5],106%
same,residual activity,[6],74%
same,residual activity,[9],74%
same,residual activity,[10],9%
CC(C)N(CCC(=O)c1ccc2ccccc2c1)Cc1ccccc1,residual activity,[1],76%
same,residual activity,[2],61%
same,residual activity,[3],69%
same,residual activity,[4],74%
NC(=O)c1ccc(-c2nc(-c3ccc4c(c3)OCCO4)c(-c3ccccn3)[nH]2)cc1,residual activity,[1],84%
same,residual activity,[2],90%
same,residual activity,[3],77%
same,residual activity,[4],85%
same,residual activity,[9],88%
same,residual activity,[10],85%
Nc1ncnc2[nH]nc(Nc3ccc(F)cc3)c12,residual activity,[1],80%
same,residual activity,[2],43%
same,residual activity,[3],90%
same,residual activity,[4],57%
same,residual activity,[5],51%
same,residual activity,[6],19%
same,residual activity,[7],74%
same,residual activity,[8],34%
same,residual activity,[9],3%
same,residual activity,[10],3%
O=c1cc(N2CCOCC2)oc2c1ccc1ccccc12,residual activity,[1],102%
same,residual activity,[2],87%
same,residual activity,[3],82%
same,residual activity,[4],78%
same,residual activity,[5],110%
same,residual activity,[6],105%
same,residual activity,[7],94%
same,residual activity,[8],86%
same,residual activity,[10],90%
N#Cc1c(NC(=O)c2cccc3ccccc23)sc2c1CCCC2,residual activity,[1],98%
same,residual activity,[2],97%
same,residual activity,[3],96%
same,residual activity,[4],79%
same,residual activity,[10],97%
O=C(Nc1nc2ccccc2n1CCN1CCOCC1)c1cccc([N+](=O)[O-])c1,residual activity,[3],75%
same,residual activity,[4],78%
same,residual activity,[7],100%
same,residual activity,[8],109%
same,residual activity,[9],111%
same,residual activity,[10],100%
O=C1Nc2ccccc2/C1=C\c1c(Cl)[nH]c2ccccc12,residual activity,[4],58%
same,residual activity,[6],54%
same,residual activity,[8],80%
O=c1cc(N2CCNCC2)oc2c(-c3ccccc3)cccc12,residual activity,[3],80%
same,residual activity,[4],76%
same,residual activity,[6],99%
same,residual activity,[10],71%
COc1ccc2c(c1)c(C1=C(c3c[nH]c4ccccc34)C(=O)NC1=O)cn2CCCN(C)C,residual activity,[2],59%
same,residual activity,[4],40%
same,residual activity,[5],98%
same,residual activity,[6],82%
same,residual activity,[9],57%
same,residual activity,[10],7%
NC(=O)c1cccc(-c2cc(Nc3ccc(OC(F)(F)F)cc3)ncn2)c1,residual activity,[3],89%
same,residual activity,[4],76%
same,residual activity,[7],96%
same,residual activity,[8],92%
same,residual activity,[9],82%
same,residual activity,[10],57%
O=C1Cc2c([nH]c3ccc(Br)cc23)-c2ccccc2N1,residual activity,[1],76%
same,residual activity,[2],71%
same,residual activity,[5],95%
same,residual activity,[6],72%
NCCNc1ncc(C(N)=O)c(Nc2cccc(C(F)(F)F)c2)n1,residual activity,[3],74%
same,residual activity,[4],58%
same,residual activity,[5],74%
same,residual activity,[6],14%
same,residual activity,[9],79%
same,residual activity,[10],12%
Nc1ncnc2c1cnn2-c1ccccc1,residual activity,[1],97%
same,residual activity,[2],53%
same,residual activity,[5],98%
same,residual activity,[6],96%
same,residual activity,[7],94%
same,residual activity,[8],99%
same,residual activity,[10],88%
O=C1C(Cl)=C(N2C(=O)CCC2=O)C(=O)c2ccccc21,residual activity,[1],67%
same,residual activity,[2],62%
same,residual activity,[4],80%
same,residual activity,[7],91%
same,residual activity,[8],95%
same,residual activity,[10],95%
Nc1nccc(-c2c(-c3ccc(F)cc3)ncn2C2CCNCC2)n1,residual activity,[2],78%
same,residual activity,[6],30%
O=c1cc(N2CCOCC2)oc2c(-c3ccccc3)cccc12,residual activity,[5],101%
same,residual activity,[6],101%
Cc1cc(C)c(/C=C2\C(=O)Nc3ccccc32)[nH]1,residual activity,[3],31%
same,residual activity,[4],21%
same,residual activity,[5],103%
same,residual activity,[6],104%
same,residual activity,[9],65%
same,residual activity,[10],32%
CSc1nc(-c2ccc(F)cc2)c(-c2ccnc(NC(C)c3ccccc3)c2)[nH]1 (configuration not stated),residual activity,[3],101%
same,residual activity,[4],85%
same,residual activity,[6],89%
same,residual activity,[7],90%
same,residual activity,[8],91%
same,residual activity,[9],98%
same,residual activity,[10],63%
O=S(=O)(NCCNC/C=C/c1ccc(Br)cc1)c1cccc2cnccc12,residual activity,[1],80%
same,residual activity,[2],22%
same,residual activity,[10],76%
CN([C@@H](Cc1ccc(OS(=O)(=O)c2cccc3cnccc23)cc1)C(=O)N1CCN(c2ccccc2)CC1)S(=O)(=O)c1cccc2cnccc12,residual activity,[7],100%
same,residual activity,[8],86%
same,residual activity,[9],98%
same,residual activity,[10],81%
CCN1/C(=C/C(C)=O)Sc2ccc(OC)cc21,residual activity,[3],77%
same,residual activity,[4],75%
O=C1NC(=O)C(c2cn(CCCn3ccnc3)c3ccccc23)=C1Nc1ccccc1,residual activity,[2],67%
same,residual activity,[4],66%
same,residual activity,[10],33%
c1ccc(-c2cnc(Nc3ccc(OCCN4CCCC4)cc3)s2)cc1,residual activity,[1],110%
same,residual activity,[2],47%
same,residual activity,[6],34%
same,residual activity,[9],75%
same,residual activity,[10],6%
N#C/C(=C\c1ccc(O)c(O)c1)C(=O)NCc1ccccc1,residual activity,[4],77%
same,residual activity,[9],104%
N#C/C(=C1/Nc2ccccc2S1)c1ccnc(NCCc2cccnc2)n1,residual activity,[5],60%
same,residual activity,[6],37%
same,residual activity,[7],96%
same,residual activity,[8],43%
COc1ccc(COc2ccc(Cc3cnc(N)nc3N)cc2OC)cc1,residual activity,[3],80%
same,residual activity,[4],74%
same,residual activity,[10],98%
O=C1NC(=O)C(c2c[nH]c3ccccc23)=C1c1c[nH]c2ccccc12,residual activity,[1],114%
same,residual activity,[4],56%
same,residual activity,[7],100%
same,residual activity,[8],67%
same,residual activity,[10],23%
Oc1cccc(-c2nc(N3CCOCC3)c3oc4ncccc4c3n2)c1,residual activity,[4],86%
COc1ccc(Cl)cc1NC(=O)Nc1cc(C)nc2ccccc12,residual activity,[3],98%
same,residual activity,[4],88%
same,residual activity,[10],78%
O=C1Cc2c([nH]c3ccc([N+](=O)[O-])cc23)-c2ccccc2N1,residual activity,[5],111%
same,residual activity,[6],107%
same,residual activity,[9],29%
same,residual activity,[10],33%
O=c1c(-c2ccc(F)cc2)c(-c2ccncc2)[nH]n1-c1ccc(Cl)cc1,residual activity,[5],59%
same,residual activity,[6],7%
same,residual activity,[9],101%
same,residual activity,[10],74%
O=C(Nc1ccc(Cl)cc1)c1ccccc1NCc1ccncc1,residual activity,[2],70%
same,residual activity,[5],21%
same,residual activity,[6],1%
CCOC(=O)c1c(C)[nH]c(/C=C2\C(=O)Nc3ccccc32)c1C,residual activity,[3],84%
same,residual activity,[4],81%
same,residual activity,[9],89%
same,residual activity,[10],57%
O=S(=O)(c1cccc2cnccc12)N1CCCNCC1,residual activity,[2],59%
COc1cc2c(cc1OC)-c1n[nH]c(Nc3cccc(F)c3)c1C2,residual activity,[3],71%
same,residual activity,[4],50%
same,residual activity,[5],78%
same,residual activity,[6],25%
same,residual activity,[7],22%
same,residual activity,[8],4%
same,residual activity,[9],14%
same,residual activity,[10],2%
COc1ccc(CNC(=O)Nc2ncc([N+](=O)[O-])s2)cc1,residual activity,[1],75%
same,residual activity,[2],78%
same,residual activity,[5],24%
same,residual activity,[6],17%
same,residual activity,[7],42%
same,residual activity,[8],35%
Fc1ccc(-c2nc3n(c2-c2ccncc2)CCS3)cc1,residual activity,[1],98%
same,residual activity,[2],95%
same,residual activity,[7],100%
same,residual activity,[8],98%
CCOc1nc(NC(=O)Cc2cc(OC)ccc2OC)cc(N)c1C#N,residual activity,[1],78%
same,residual activity,[5],60%
same,residual activity,[6],50%
same,residual activity,[7],81%
same,residual activity,[8],78%
